# Data reported in PubChem BioAssay (NCATS).
# Inconclusive results are not listed. Active and inactive are the calls of the source. Calls come from the whole dose curve; as a rule, active = well fitted inhibition curve with a large enough effect; inconclusive = small, poorly fitted or top-dose-only effect; inactive = no such curve, though single readings can be large or run the other way.
# Assay: qHTS to identify inhibitors of the type 1 interferon - major histocompatibility complex class I in skeletal muscle: primary screen against the NCATS Mechanism Interrogation Plate v5.0 (MIPE) Libary (AID 1347411); note: nearly all actives have a fitted effect of over 65% in size;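 for activity change, negative = inhibition: plate controls were vehicle for no effect and reference inhibitor for full effect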
# Conditions: iHSKM cells + IFN-b, HiBiT-tagged MHC-I luminescence, 24 h; series mostly up to 45.8 µM; activity change, negative = inhibition: at the top concentration
# In short: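 IFN-beta-driven (4 ng/ml) HLA-B-HiBit expression in CRISPR-tagged C25cl48 myoblasts; compounds 11-pt, 1:3, max 46 uM, 24 hr exposure; lytic NanoLuc complementation luminescence.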
# Potency is the fitted concentration of half-maximal effect.
SMILES,Potency,"activity change, negative = inhibition"
CCS(=O)(=O)Nc1ccc2[nH]c(O)c(C(=Nc3ccc(CN4CCCCC4)cc3)c3ccccc3)c2c1,2620 nM (active),
CCCCC(=O)O[C@]1(C(=O)CO)[C@@H](C)C[C@H]2[C@@H]3CCC4=CC(=O)C=C[C@]4(C)[C@@]3(F)[C@@H](O)C[C@@]21C,,-11.6% (inactive)
COc1ccc(C[C@@H](C)[C@@H](C)Cc2ccc(OC)c(OC)c2)cc1OC,,-15.3% (inactive)
O=C(Nc1ccc(Oc2ccnc3[nH]ccc23)c(F)c1)c1cccn(-c2ccc(F)cc2)c1=O,,-29.4% (inactive)
Cc1cnc(Nc2ccc(N3CCN(C)CC3)cc2)nc1Nc1cccc(S(=O)(=O)NC(C)(C)C)c1,11700 nM (active),
C[C@H](NC(=O)Cc1cc(F)cc(F)c1)C(=O)N[C@H](C(=O)OC(C)(C)C)c1ccccc1,,-24.7% (inactive)
NC(=O)c1cccc(-c2cccc(OC(=O)NC3CCCCC3)c2)c1,,-2.65% (inactive)
CC(C)C[C@H](NC(=O)CNC(=O)c1cc(Cl)ccc1Cl)B1OC(=O)CC(CC(=O)O)(C(=O)O)O1 (stereo partly drawn),294 nM (active),
CCCCCCCN(CC)CCCC(O)c1ccc(NS(C)(=O)=O)cc1 (stereo not drawn),,15.7% (inactive)
FC(F)(F)c1ccc(Nc2nc3ccc(Oc4ccnc(-c5ncc(C(F)(F)F)[nH]5)c4)cc3[nH]2)cc1,,-17.9% (inactive)
CC(Oc1ccc(O)cc1)(P(=O)(O)O)P(=O)(O)O,,7.93% (inactive)
CN(CC(=O)N(Cc1ccc(C2CCCCC2)cc1)c1ccc(C(=O)O)c(O)c1)S(=O)(=O)c1c(F)c(F)c(F)c(F)c1F,,6.76% (inactive)
CCc1nc(-c2cccc(C)c2)c(-c2ccnc(NC(=O)c3ccccc3)c2)s1,,-22.4% (inactive)
